# “And” between values parts separate entries of the source, which are not always exact repeats. Identical values can stand only once. About 83,000 compounds went through this panel and 20% of them were active in at least one assay; those are over-represented in the sample as a whole.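 Cell lines were cultured in 96-well plates, exposed to a single compound concentration, and assessed for percent growth 48 hours later.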 Unmarked numbers belong to inactive results. The source made the active and inactive calls. The calls were made as follows: active = growth percent below 10; inactive = the rest.
# System: MDA-MB-468 breast
# Assay: NCI-60 one-dose screen, 48 h (100 = growth as untreated, 0 = no growth, -100 = all killed)
# Details: 10 µM unless noted
row,Compound,growth
1,C(=C\c1cn(-c2ccccc2)nc1-c1ccccc1)/c1nnc(-c2c[nH]c3ccccc23)o1,87.1%
2,OCC1OC(n2cnc3c(=S)nc[nH]c32)C(O)C1O (centres undefined),-6.42% (active)
3,CN(C)c1ccc2nc3ccc(=[N+](C)C)cc-3sc2c1,-31.5% (active) and -9.26% (active) and -4.98% (active)
4,COc1ccc2c(c1)[nH]c(=O)c1c3cc(OC)c(OC)cc3cn21,11.4%
5,CN(C)CCSC1=Nc2ccc(Cl)cc2C(c2ccccc2Cl)N(C)C1 (centres undefined),58.4%
6,NC(=NC1C2CC3CC(C2)CC1C3)Nc1ccc(I)cc1 (centres undefined),-3.88% (active)
7,Cc1ccccc1-c1cc(-c2ccc(Br)s2)[nH]c(=O)c1C#N,96.4%
8,Cc1ccc2oc(=O)cc(/C(=C3/C=CC=N3)c3ccc[nH]3)c2c1,3.2% (active)
9,S=C1CCCCCN1,108%
10,Cc1ccc2nc(-c3ccc(OCC(=O)N=Nc4c(O)[nH]c5ccccc45)cc3)[nH]c2c1,60.6%
11,c1cc(N2CCCC2)c2nc(-c3[nH]ncc3Nc3ncnc4[nH]ccc34)[nH]c2c1,-76.2% (active)
12,O=[N+]([O-])c1cccc(C2CC(c3ccccc3)=Nc3ccccc3S2)c1 (centres undefined),86.4%
13,COc1ccc(Cn2cc(Cn3c(=O)c(-c4nc5ccccc5[nH]4)cc4ccccc43)nn2)c(OC)c1OC,13.6%
14,CSc1nc(-c2ccco2)c2c(N)[nH]nc2n1,113%
15,CCOC(=O)c1c(Nc2ccccc2)nn2c(-c3ccccc3)ccnc12,98%
16,CCN(CC)CCCCCNc1cc(OC(=O)c2ccc(Cl)cc2)cc2cccnc12,71.6%
17,CCCN1C=C/C(=C\C(=O)n2ccc3ccccc32)c2ccccc21,7.36% (active)
18,CCN(CC)CCOc1ccc(C(=O)/C=C\c2ccc(Cl)cc2Cl)cc1,39.8%
19,CNCCCn1c2c(c3ccc([N+](=O)[O-])cc3c1=O)C(=O)c1cc(OC)cnc1-2,-39.5% (active)
20,NC(=O)c1ccc(NC(=O)c2oc3ccccc3c2-c2cnn(-c3ccccc3)c2)cc1,24.2% [50 µM]

row,Compound,growth
1,C(=N/Nc1ncc(-c2cc3cc(-c4ccccc4)ccc3o2)s1)/c1cccs1,77.6%
2,CC(C)N1C(=O)/C(=c2\sc3n(c2=O)C2C(NN=3)N(C)C(=O)N2C)c2ccccc21 (centres undefined),37.3%
3,CC(C(C(=O)N1CCCCC1)N1CCCCC1)N1CCCCC1 (centres undefined),115%
4,Cc1c(Cl)cccc1NC(=O)c1sc2nc3c(cc2c1N)CCCCCC3,26.5%
5,C/C(=N\NC(=O)c1ccccc1O)c1cccc(/C(C)=N/NC(=O)c2ccccc2O)n1,23.9%
6,O=C1C2=C(C(=O)c3c(O)cccc31)C(c1ccco1)c1sc(=O)[nH]c1S2 (centres undefined),7.85% (active)
7,COc1ccc(Cn2cc3c(c2-c2cc(OC)c(OC)c(OC)c2)CCc2cnoc2-3)cc1,4.09% (active)
8,N#Cc1c(-c2ccccc2)cc(-c2ccccc2)n(CC(=O)NO)c1=O,43.5%
9,COc1cccc(NC2=CC(=O)C(C)=C(C)C2=O)c1,25.8%
10,O=c1c2ccccc2nc(SCCN2CCCCC2)n1CCc1ccccc1,92%
11,Cc1cc(Cl)ccc1NC(=O)c1cc2ccccc2cc1O,-9.61% (active)
12,CCC(c1ccc(O)cc1)C(CC)c1ccc(O)c(F)c1 (centres undefined),69.5%
13,NC(N)=NCCCCCNc1noc(Cc2c[nH]c3cc(Br)ccc23)n1,1.76% (active)
14,COC(=O)[C@H](CC(C)C)NC(=O)NC(=O)NC(=O)CI,75.9%
15,CO[C@H](C(=O)N[C@@H](CCCCNC(=O)OCc1ccccc1)C(=O)OC(C)(C)C)[C@@H]1Cc2cc3cc(OC4CC(OC5CC(O)C(O)C(C)O5)C(O)C(C)O4)c(C)c(O)c3c(O)c2C(=O)[C@H]1OC1CC(OC2CC(OC3CC(C)(O)C(O)C(C)O3)C(O)C(C)O2)C(O)C(C)O1 (some centres undefined),-37.5% (active)
16,Cc1ccc(OC2=C(C#N)C(=N)N3C(=NN2)Sc2c(C)ccc(C)c23)cc1,110%
17,CCCCCCCCCCCCCC(=S)NCCCC[C@H](NC(=O)OCc1ccccc1)C(=O)Nc1ccccc1,27.1%
18,CCCCC1=c2c([nH]c3ccc(OC)cc23)=NC2C=CC=NC12 (centres undefined),-23.5% (active)
19,COc1ccc(Nc2ncc(Br)c(NCCCNC(=O)c3cccs3)n2)cc1,51.1%

# From PubChem BioAssay (NCI)
